Data reported in PubChem BioAssay (NCI).
Values joined by “and” are separate entries in the source; they are usually repeats but may differ in a detail not shown here. Equal entries are not always repeated. This is part of a sample that, as a whole, favours compounds with a hit. Of some 79,000 tested, about 15% had one in any assay. Cut-off read from the data, not from the text of the source: active = growth inhibition above about 70%; inactive = the rest.

How the values were obtained:
[1] = NCI Yeast Anticancer Drug Screen. Data for the rad50 strain (AID 155);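 note: 0% = growth of vehicle-only cultures of the same strain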; details: S. cerevisiae rad50 strain growth inhibition, active compounds read high; at 50.0 µM unless noted
Outline: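 Compounds were tested on a yeast strain with an engineered DNA damage repair alteration; the reported value is growth inhibition normalised to vehicle treatment.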

[2] = NCI Yeast Anticancer Drug Screen. Data for the mec2-1 strain (AID 157); details: S. cerevisiae mec2-1 strain, active compounds read high; at 50.0 µM unless noted
Outline: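 mec2-1 yeast strain, carrying an alteration in DNA damage repair or cell cycle control, was exposed to compounds; growth inhibition was measured relative to vehicle-treated controls.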

[3] = NCI Yeast Anticancer Drug Screen. Data for the sgs1 mgt1 strain (AID 161);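 note: 0% = growth of cultures given vehicle only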; details: S. cerevisiae sgs1 mgt1 strain, active compounds read high; at 50.0 µM unless noted
Outline: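 This yeast growth screen uses a strain with defined DNA-repair lesions; compound-treated growth is compared with vehicle-treated growth.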

[4] = NCI Yeast Anticancer Drug Screen. Data for the cln2 rad14 strain (AID 165);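 note: 0% = growth equal to vehicle treated cultures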; details: S. cerevisiae cln2 rad14 strain, active compounds read high; at 50.0 µM unless noted
Outline: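 Yeast carrying cln2 and rad14 alterations (cell cycle control and DNA damage repair) were exposed to compounds. Growth inhibition was measured against vehicle-treated controls.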

[5] = NCI Yeast Anticancer Drug Screen. Data for the bub3 strain (AID 167); details: S. cerevisiae bub3 mutant strain, active compounds read high; at 50.0 µM unless noted
Outline: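 Growth of a checkpoint-deficient yeast mutant is measured after compound exposure. Values represent inhibition relative to vehicle.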

[6] = NCI Yeast Anticancer Drug Screen. Data for the mlh1 rad18 strain (AID 175); details: S. cerevisiae mlh1 rad18 strain growth inhibition, active compounds read high; at 50.0 µM unless noted
Outline: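 Growth inhibition of the yeast strain was measured after compound exposure and expressed relative to vehicle-treated controls. The strain carries defined defects in DNA damage repair.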

Measured: growth inhibition

Cc1ncc(CO)c(CO)c1OCC(O)CN1CCN(c2ccc(F)cc2)CC1 (centres undefined)
inactive: [1] -15.8% | [2] -2.65% | [3] -8.25% | [4] -41.2% | [5] -6.9% | [6] -0.45%

COc1cc([N+](=O)[O-])c(S(=O)(=O)O)cc1NS(=O)(=O)c1ccc(C)cc1
inactive: [1] 7.8% | [2] 16.6% | [3] 22% | [4] 3.95% | [5] 1.4% | [6] 10.2%

NC(=O)Nc1ccc(/C=C\c2ccnc3ccccc23)cc1
inactive: [1] -19.7% | [2] 2.5% | [3] 4.95% | [4] -31.9% | [5] -15.9% | [6] -9.45%

CC(=O)N(c1nc2ccccc2s1)N1C(=O)c2ccccc2C1=O
inactive: [1] -18.8% | [2] -33.3% | [3] -17.9% | [4] -2.15% | [5] -40.2% | [6] -20.2%

CCCCCCc1cc2cc(-c3csc(CC#N)n3)c(=O)oc2cc1O
inactive: [1] 13.1% | [2] 14.1% | [3] -29.2% | [4] -6.6% | [5] -32.8% | [6] -32%

Nc1ccc(Cc2cc([N+](=O)[O-])cc([N+](=O)[O-])c2)cc1
inactive: [1] 3.15% | [2] -1.75% | [3] 11.4% | [4] -42% | [5] 15.3% | [6] -29.8%

CCCCCCn1ncc2c(N)ncnc21
inactive: [1] 10.4% | [2] 6.85% | [3] -1.3% | [4] -4% | [5] 29.8% | [6] -1.3%

CCCCCC[N+](C)(C)C
inactive: [1] 28% | [2] -16.3% | [3] 2.7% | [4] 6.75% | [5] 31.3% | [6] 16.2%

Oc1cccnc1Cl
inactive: [1] 12.9% | [2] -13.7% | [3] 17.4% | [4] 9.2% | [5] 13.7% | [6] 2.5%

CCOC(=O)Cn1c(=O)[nH]c(=O)c2c1ncn2Cc1ccccc1
inactive: [1] 32.9% | [2] -2.35% | [3] -3.1% | [4] 13.2% | [5] 30.2% | [6] 25.7%

Cc1ccc(OCC(=O)O)c(Cl)c1
inactive: [1] -1.9% | [2] -1.9% | [3] 0.65% | [4] -22.4% | [5] 17.4% | [6] 2.3%

Cc1ccc(NC(=O)ON(C)C)cc1
inactive: [1] -1.65% | [2] 11.7% | [3] 8.25% | [4] -81.5% | [5] -18.9% | [6] -24.2%

CC(=O)Nc1cc(S(=O)(=O)O)cc2cc(S(=O)(=O)O)cc(O)c12
inactive: [1] -20.9% | [2] -13.3% | [3] -0.05% | [4] 21.8% | [5] 15.6% | [6] -8.2%

COc1c2c(cc3c1C(CCCc1ccccc1)N(C)CC3)OCO2 (centres undefined)
inactive: [1] 22.4% | [2] 7.6% | [3] 30.7% | [4] 11.5% | [5] 9.75% | [6] 28.6%

CCOC(=O)C(=O)Nc1cc(C)no1
inactive: [1] 4.95% | [2] 9.85% | [3] -6.6% | [4] -25.6% | [5] -25.1% | [6] -2%

COc1ccc(CC2c3cc(OC)c(OC)cc3CC[N+]2(C)C)cc1OC (centres undefined)
inactive: [1] -13.1% | [2] -20.8% | [3] 1.6% | [4] 10.9% | [5] -1.65% | [6] -46.4%

Nc1ncnc(Nc2ccc(Cl)cc2Cl)n1
inactive: [1] 5.05% | [2] -11.7% | [3] 5.75% | [4] 1.85% | [5] 5.25% | [6] -7.05%

CC(=O)Nc1ccc(NC(=O)NCCCCCCNC(=O)Nc2ccc(NC(C)=O)cc2)cc1
inactive: [1] -1.5% | [2] 2.7% | [3] -21.6% | [4] -20.6% | [5] -1.7% | [6] 5.5%

Nc1nc2cc3nc(N)c(N)nc3cc2nc1N
inactive: [1] -6.4% | [2] 14.7% | [3] 13.1% | [4] 34.9% | [5] 13.2% | [6] 15.1%

CC(C)C(=O)NS(=O)(=O)c1ccccc1
inactive: [1] -14.6% | [2] -3.8% | [3] 0.5% | [4] -7.55% | [5] -14.4% | [6] -27.9%

Cc1ccc(/C=N/NC(N)=S)nn1
inactive: [1] 3.45% | [2] 2.25% | [3] -8.15% | [4] -67.4% | [5] 2.45% | [6] 5.4%

CCOC(=O)c1ccc(NC(=S)NC(=O)C(C)Oc2ccccc2)cc1 (centres undefined)
inactive: [1] -10.9% | [2] 40% | [3] 44.8% | [4] -21.2% | [5] 37.8% | [6] 25.2%

COC(=O)c1[nH]nc(-c2ccccc2)c1N
inactive: [1] 11% | [2] 2.95% | [3] -12.8% | [4] -51.8% | [5] 17.4% | [6] 1.9%

Cc1ccc(NC(=O)Oc2ccc(C(C)(C)C)cc2)cc1NC(=O)Oc1ccc(C(C)(C)C)cc1
inactive: [1] -14.4% | [2] -29.4% | [3] -6.35% | [4] -4.75% | [5] 10.7% | [6] -18.6%

Nn1c(NNC(=O)C(=O)Nc2cc(Cl)c(Cl)cc2Cl)n[nH]c1=S
inactive: [1] -6.05% | [2] -16.1% | [3] -6.45% | [4] 23.8% | [5] 19.2% | [6] 1.4%

CC(CCCCCOC(=O)Nc1ccccc1)OC(=O)Nc1ccccc1 (centres undefined)
inactive: [1] 6.2% | [2] -12.3% | [3] -3.1% | [4] 0.75% | [5] 1.15% | [6] 2.6%

O=[N+]([O-])c1ccc(N2N=NC(c3ccccc3)C2(c2ccccc2)N2CCOCC2)cc1 (centres undefined)
inactive: [1] 29.6% | [2] -0.9% | [3] 28.4% | [4] 16.7% | [5] 0.95% | [6] 14.6%

CCN(CC)CCCC(C)Nc1cc(OC)c2nc(C)ccc2c1OC (centres undefined)
inactive: [1] -2.35% | [2] -0.4% | [3] -14.2% | [4] -5.9% | [5] -3.2% | [6] 14.9%

Cc1cc(C)nc(NS(=O)(=O)c2ccc(NC(=O)NC(F)(F)F)cc2)n1
inactive: [1] -41% | [2] -30.2% | [3] -63% | [4] 15.8% | [5] 26.9% | [6] -23.9%

CN(C)CC1CCCCCC(CN(C)C)C1=O (centres undefined)
inactive: [1] -17.9% and 38% | [2] 8.3% and 2.75% | [3] -1.85% and 25.9% | [4] 0.45% and -28.4% | [5] -10.4% and -1.65% | [6] 16.8% and 12.9%

CCOC(=O)c1oc2cc(O)ccc2c(=O)c1-c1ccc(OC)c(OC)c1
inactive: [1] 5.95% | [2] -1.7% | [3] 16.3% | [4] 3.45% | [5] 4.65% | [6] 11.8%

O=C1OC(=O)C2C3CC(C(Br)C3Br)C12 (centres undefined)
inactive: [1] 3.8% | [2] -14.4% | [3] 7.8% | [4] -36.5% | [5] -1.2% | [6] 21.5%

c1ccc(CNc2nn[nH]n2)cc1
inactive: [1] 2.65% | [2] 5.1% | [3] -5.9% | [4] -20.6% | [5] 4.2% | [6] 9%

CCn1c2ccccc2c2ccccc21
inactive: [1] 27.2% | [2] -6% | [3] -10.2% | [4] 13.8% | [5] -8.15% | [6] 17.4%

O=C(Cc1csc2ccccc12)NCC1CC1
inactive: [1] -17.4% | [2] -19.1% | [3] -0.45% | [4] 2.45% | [5] 11% | [6] -3.55%

Cc1ccc(S(=O)(=O)Nc2ccc([N+](=O)[O-])cc2-c2ccccc2)cc1
inactive: [1] -0.25% | [2] -9.2% | [3] 0.2% | [4] -1.15% | [5] 5.15% | [6] 4.2%

CN(C)CC[N+]1=Nc2cccc3cccc(c23)N1
inactive: [1] -6.85% | [2] -8.6% | [3] -2.4% | [4] 1.55% | [5] -6.2% | [6] 3.9%

Cc1cc[n+](CCC(N)=O)cc1
inactive: [1] -10.8% | [2] -30.8% | [3] -3% | [4] 1.85% | [5] -16.9% | [6] -19.9%

Cc1cccc(-c2cc3ccccc3c(Cl)n2)n1
inactive: [1] -4% | [2] -23.1% | [3] 10.8% | [4] -0.6% | [5] 7.6% | [6] 7.7%
